{
  "source": "the supplement of paper PMC11060735",
  "note": "Where a name gives a salt, the structure may show the parent alone. Out of some 1,800 compounds screened, about 50 (3%) showed activity. Shown is part of a subset that was picked to be rich in actives. A number with no mark means an inactive call.",
  "data": [
    {"tested_on": "mouse p16Ink4a+/- lung fibroblasts (INKBRITE, bleomycin-injured)", "assay": "percentage of GFP+ (p16Ink4a+) fibroblasts among all cells in well; higher = less depletion of p16Ink4a+ cells, active = 20 or less", "conditions": "1 µM; 3 days", "values": [
      {"smiles": "O=NO", "note": "[Sodium Nitrite]", "percentage of GFP+": "52.2%"},
      {"smiles": "CCCCCCCCCCCCCCCC(=O)OC1C(SC)OC(C(NC(=O)C2CC(CCC)CN2C)C(C)Cl)C(O)C1O", "note": "(centres undefined) [Clindamycin palmitate HCl]", "percentage of GFP+": "45.8%"},
      {"smiles": "C[C@H](NC(=O)/C(C#N)=C/c1cccc(Br)n1)c1ccccc1", "percentage of GFP+": "43%"},
      {"smiles": "NC(=O)c1noc([C@H](CCCC2CCCCC2)CC(=O)NO)n1", "percentage of GFP+": "47%"},
      {"smiles": "COc1ccc(-c2ccc3ncc4c(c3c2)n(-c2ccc(N3CCNCC3)c(C(F)(F)F)c2)c(=O)n4C)cn1", "percentage of GFP+": "10.6% (active)"},
      {"smiles": "COc1cc(C(=O)NS(=O)(=O)c2ccccc2C)ccc1Cc1cn(C)c2ccc(NC(=O)OC3CCCC3)cc12", "note": "[Zafirlukast]", "percentage of GFP+": "47.1%"},
      {"smiles": "COC(=O)[C@]12CCC(C)(C)C[C@@H]1[C@@H]1C(=O)C=C3[C@]4(C)C=C(C#N)C(=O)C(C)(C)[C@@H]4CC[C@@]3(C)[C@]1(C)CC2", "note": "[Bardoxolone Methyl]", "percentage of GFP+": "5.23% (active)"},
      {"smiles": "O=C[C@H](O)[C@@H](O)[C@H](O)[C@H](O)CO", "note": "[D-glucose]", "percentage of GFP+": "42.5%"},
      {"smiles": "C=CC(=O)Nc1cccc(Sc2nc(Nc3ccc(N4CCN(C)CC4)cc3)ncc2Cl)c1", "percentage of GFP+": "46.3%"},
      {"smiles": "CNCC[C@H](Oc1cccc2ccccc12)c1cccs1", "note": "[Duloxetine]", "percentage of GFP+": "33.8%"},
      {"smiles": "CCOc1nc2cccc(C(=O)OC(C)OC(=O)OC3CCCCC3)c2n1Cc1ccc(-c2ccccc2-c2nn[nH]n2)cc1", "note": "(centres undefined) [Candesartan Cilextil]", "percentage of GFP+": "44.8%"},
      {"smiles": "COc1c(C)c(C(=O)c2ccc(N)c(C(=O)O)c2)n2ccccc12", "percentage of GFP+": "39%"},
      {"smiles": "CCCCN(Cc1ccc(C(=O)NO)cc1)C(=O)Nc1ccccc1", "note": "[Nexturastat A]", "percentage of GFP+": "47.5%"},
      {"smiles": "O=C(Nc1cc(C(F)(F)F)cc(C(F)(F)F)c1)c1cc(Cl)ccc1O", "percentage of GFP+": "42.4%"},
      {"smiles": "NC(=S)N/N=C/c1ncccc1N", "note": "[Triapine]", "percentage of GFP+": "17.4% (active)"},
      {"smiles": "Cn1c(N2CCCCS2(=O)=O)nc(C(=O)NCc2ccc(F)cc2)c(O)c1=O", "percentage of GFP+": "26.4%"},
      {"smiles": "CN(C)c1ccc(C(=O)NCCCCCCC(=O)NO)cc1", "percentage of GFP+": "30.4%"},
      {"smiles": "COc1ccc(S(=O)(=O)Nc2cccnc2Nc2ccc(O)cc2)cc1", "percentage of GFP+": "23%"},
      {"smiles": "CNC(=O)[C@H](Cc1ccccc1)NC(=O)[C@H](CC(C)C)[C@H](CSc1cccs1)C(=O)NO", "note": "[Batimastat]", "percentage of GFP+": "41.9%"},
      {"smiles": "CO[C@H]1C[C@@H]2CC[C@@H](C)[C@@](O)(O2)C(=O)C(=O)N2CCCC[C@H]2C(=O)O[C@H]([C@H](C)C[C@@H]2CC[C@@H](O)[C@H](OC)C2)CC(=O)[C@H](C)/C=C(\\C)[C@@H](O)[C@@H](OC)C(=O)[C@H](C)C[C@H](C)/C=C/C=C/C=C/1C", "note": "[Rapamycin]", "percentage of GFP+": "37.8%"},
      {"smiles": "C=CC/N=C1\\C(=O)C=C2NC(=O)/C(C)=C/C=C\\[C@H](OC)[C@@H](OC(N)=O)/C(C)=C/[C@H](C)[C@@H](O)[C@@H](OC)C[C@H](C)CC1=C2O", "note": "[Tanespimycin]", "percentage of GFP+": "11.8% (active)"},
      {"smiles": "OCCn1cc(-c2cnc3nnn(Cc4ccc5ncccc5c4)c3n2)cn1", "percentage of GFP+": "41.7%"},
      {"smiles": "C#Cc1cccc(Nc2ncnc3cc(OC)c(OCCCCCCC(=O)NO)cc23)c1", "percentage of GFP+": "37.4%"},
      {"smiles": "COc1cc([C@@H]2c3cc4c(cc3[C@@H](O[C@@H]3O[C@@H]5CO[C@@H](c6cccs6)O[C@H]5[C@H](O)[C@H]3O)[C@H]3COC(=O)[C@H]23)OCO4)cc(OC)c1O", "note": "[Teniposide]", "percentage of GFP+": "21.1%"},
      {"smiles": "CC(C)c1nc(CN(C)C(=O)N[C@@H](CCN2CCOCC2)C(=O)N[C@H](CC[C@H](Cc2ccccc2)NC(=O)OCc2cncs2)Cc2ccccc2)cs1", "note": "[Cobicistat]", "percentage of GFP+": "43.4%"},
      {"smiles": "COc1cc(/C=C/C(=O)/C=C(O)/C=C/c2ccc(O)c(OC)c2)ccc1O", "percentage of GFP+": "38.1%"},
      {"smiles": "CC[C@@H](C)Nc1cc(C(=O)NC2CC3CCC(C2)N3c2ccc(C(=O)C3CC3)cn2)c(C)cc1C(N)=O", "note": "(some centres undefined)", "percentage of GFP+": "5.49% (active)"},
      {"smiles": "CCC(C)(Oc1ccc(C2(c3ccc(OC(C)(CC)C(=O)O)cc3)CCCCC2)cc1)C(=O)O", "note": "(centres undefined) [Clinofibrate]", "percentage of GFP+": "52.6%"},
      {"smiles": "Cc1cc(C#N)cc(C)c1Oc1nc(Nc2ccc(C#N)cc2)nc(N)c1Br", "note": "[Etravirine]", "percentage of GFP+": "35%"},
      {"smiles": "COC(=O)CCSCc1ccc(-c2onc(C)c2NC(=O)OC(C)c2ccccc2Cl)cc1", "note": "(centres undefined)", "percentage of GFP+": "43.9%"},
      {"smiles": "C[C@@H](Oc1cc(-n2cnc3ccc(CN4CCN(C)CC4)cc32)sc1C(N)=O)c1ccccc1C(F)(F)F", "percentage of GFP+": "27.8%"},
      {"smiles": "COC1=C(OC)C(=O)C(CCCCCCCCCCO)=C(C)C1=O", "note": "[Idebenone]", "percentage of GFP+": "43.7%"},
      {"smiles": "CO/C(O)=C1\\C(C)=NC(C)=C(C(=O)O[C@@H]2CCCN(Cc3ccccc3)C2)[C@@H]1c1cccc([N+](=O)[O-])c1", "note": "[Benidipine]", "percentage of GFP+": "41.8%"},
      {"smiles": "C[C@H](Cn1cnc2c(N)ncnc21)OCP(=O)(O)O", "note": "[Tenofovir]", "percentage of GFP+": "36.4%"},
      {"smiles": "C[C@@H](NCCCc1cccc(C(F)(F)F)c1)c1cccc2ccccc12", "note": "[Cinacalcet]", "percentage of GFP+": "33.2%"},
      {"smiles": "CO/N=C(/C(=O)N[C@@H]1C(=O)N2C(C(=O)O)=C(CSC(=O)c3ccco3)CS[C@H]12)c1csc(N)n1", "note": "[Ceftiofur HCl]", "percentage of GFP+": "39.5%"},
      {"smiles": "OC[C@H]1O[C@@H](n2cnc3c(O)ncnc32)[C@H](O)[C@@H]1O", "note": "[Inosine]", "percentage of GFP+": "47.7%"},
      {"smiles": "CN1CCN(CCOc2cc(OC3CCOCC3)c3c(Nc4c(Cl)ccc5c4OCO5)ncnc3c2)CC1", "note": "[Saracatinib]", "percentage of GFP+": "46.2%"},
      {"smiles": "CC(=O)c1cc([N+](=O)[O-])c(Sc2cccc(Cl)c2Cl)s1", "percentage of GFP+": "41.2%"},
      {"smiles": "CC(=O)O[C@H]1C[C@@H]2CC[C@@H]3[C@H](CC[C@@]4(C)[C@H]3C[C@H]([N+]3(C)CCCCC3)[C@@H]4OC(C)=O)[C@@]2(C)C[C@@H]1N1CCCCC1", "note": "[Vecuronium]", "percentage of GFP+": "47%"},
      {"smiles": "CC(C)(C)c1cnc(CSc2cnc(NC(=O)C3CCNCC3)s2)o1", "percentage of GFP+": "28.7%"},
      {"smiles": "CO[C@H]1/C=C\\C=C(/C)C(=O)NC2=CC(=O)/C(=N\\CCN(C)C)C(=C2O)C[C@@H](C)C[C@H](OC)[C@H](O)[C@@H](C)/C=C(\\C)[C@@H]1OC(N)=O", "note": "[Alvespimycin]", "percentage of GFP+": "12.4% (active)"},
      {"smiles": "Nc1ccn([C@@H]2O[C@H](CO)[C@@H](O)C2(F)F)c(=O)n1", "note": "[Gemcitabine]", "percentage of GFP+": "17.1% (active)"},
      {"smiles": "Cc1c(-c2ccc(O)cc2)n(Cc2ccc(OCCN3CCCCCC3)cc2)c2ccc(O)cc12", "note": "[Bazedoxifene]", "percentage of GFP+": "47.1%"},
      {"smiles": "C[C@H](N[C@@H](CCc1ccccc1)C(=O)O)C(=O)N1CCC[C@H]1C(=O)O", "note": "[Enalaprilat]", "percentage of GFP+": "36.7%"},
      {"smiles": "COc1ccc(CNc2nc(N3CCC[C@H]3CO)ncc2C(=O)NCc2ncccn2)cc1Cl", "note": "[Avanafil]", "percentage of GFP+": "46.5%"},
      {"smiles": "CC(C)OC(=O)C(C)(C)Oc1ccc(C(=O)c2ccc(Cl)cc2)cc1", "note": "[Fenofibrate]", "percentage of GFP+": "45.5%"},
      {"smiles": "COC(=O)c1ccc2c(/C(=N/c3ccc(N(C)C(=O)CN4CCN(C)CC4)cc3)c3ccccc3)c(O)[nH]c2c1", "note": "[Nintedanib]", "percentage of GFP+": "25.4%"},
      {"smiles": "Oc1ccc(/C=C/c2cc(O)cc(O)c2)cc1", "note": "[Resveratrol]", "percentage of GFP+": "42.8%"},
      {"smiles": "Cc1cccc(CC(=O)N2CCc3c2ccc(-c2cn(C)c4ncnc(N)c24)c3F)n1", "percentage of GFP+": "45%"},
      {"smiles": "CCN(CC)CCCC(C)Nc1c2ccc(Cl)cc2nc2ccc(OC)cc12", "note": "(centres undefined) [Quinacrine]", "percentage of GFP+": "46.6%"},
      {"smiles": "Cc1[nH]c2ccccc2c1CCNCc1ccc(/C=C/C(=O)NO)cc1", "note": "[Panobinostat]", "percentage of GFP+": "2.9% (active)"},
      {"smiles": "CN1CC[C@H](c2c(O)cc(O)c3c(=O)cc(-c4ccccc4Cl)oc23)[C@H](O)C1", "note": "[Flavopiridol]", "percentage of GFP+": "4.28% (active)"},
      {"smiles": "C[C@]12CC[C@@H]3c4ccc(O)cc4CC[C@H]3[C@@H]1C[C@@H](O)[C@@H]2O", "note": "[Estriol]", "percentage of GFP+": "49.2%"},
      {"smiles": "Cc1cc(C)c(CNC(=O)c2cc(-c3ccc(CN4CCOCC4)cc3)cc3c2cnn3C2CCCC2)c(O)n1", "percentage of GFP+": "49.7%"},
      {"smiles": "CC(=O)N1CCN(CCOc2ccc(C3CCN(C4=Nn5c(nnc5C(F)(F)F)CC4)CC3)cc2)CC1", "percentage of GFP+": "43.8%"},
      {"smiles": "CC(C)OC(=O)OCOP(=O)(CO[C@H](C)Cn1cnc2c(N)ncnc21)OCOC(=O)OC(C)C", "note": "[Tenofovir Disoproxil]", "percentage of GFP+": "37.9%"},
      {"smiles": "COC1=C2C[C@@H](C)C[C@H](OC)[C@H](O)[C@@H](C)/C=C(\\C)[C@H](OC(N)=O)[C@@H](OC)/C=C/C=C(\\C)C(=O)/N=C(/C=C1O)C2=O", "note": "[Geldanamycin]", "percentage of GFP+": "13.5% (active)"},
      {"smiles": "CCCCCCCCCC(=O)N[C@@H](Cc1c[nH]c2ccccc12)C(=O)N[C@H](CC(N)=O)C(=O)N[C@@H](CC(=O)O)C(=O)N[C@@H]1C(=O)NCC(=O)N[C@H](CCCN)C(=O)N[C@@H](CC(=O)O)C(=O)N[C@@H](C)C(=O)N[C@@H](CC(=O)O)C(=O)NCC(=O)N[C@H](CO)C(=O)N[C@@H]([C@@H](C)CC(=O)O)C(=O)N[C@@H](CC(=O)c2ccccc2N)C(=O)O[C@@H]1C", "note": "[Daptomycin]", "percentage of GFP+": "37.2%"},
      {"smiles": "O=C(/C=C/c1cccc(S(=O)(=O)Nc2ccccc2)c1)NO", "note": "[Belinostat]", "percentage of GFP+": "15.9% (active)"},
      {"smiles": "C/C(=N\\NC(=S)N1CCC1)c1ccccn1", "percentage of GFP+": "6.13% (active)"},
      {"smiles": "Nc1nc(Cl)nc2c1ncn2[C@@H]1O[C@H](CO)[C@@H](O)[C@@H]1F", "note": "[Clofarabine]", "percentage of GFP+": "35.5%"},
      {"smiles": "CCc1c(Cl)c(O)c(Cl)c(O)c1C(=O)O[C@H]1[C@H](O)[C@H](OC)[C@H](OC/C2=C\\C=C\\C[C@H](O)/C(C)=C\\[C@H](CC)[C@@H](O[C@@H]3OC(C)(C)[C@@H](OC(=O)C(C)C)[C@H](O)[C@@H]3O)/C(C)=C\\C(C)=C/C[C@@H]([C@@H](C)O)OC2=O)O[C@@H]1C", "note": "[Fidaxomicin]", "percentage of GFP+": "50.9%"},
      {"smiles": "CCOC(=O)N1CCC(=C2c3ccc(Cl)cc3CCc3cccnc32)CC1", "note": "[Loratadine]", "percentage of GFP+": "54.5%"},
      {"smiles": "Nc1nc(O)c2ncn(COCCO)c2n1", "note": "[Aciclovir]", "percentage of GFP+": "45.4%"},
      {"smiles": "N=C(N)NC(=O)c1nc(Cl)c(N)nc1N", "note": "[Amiloride]", "percentage of GFP+": "33.1%"},
      {"smiles": "Cn1cnc2c(F)c(Nc3ccc(Br)cc3F)c(C(=O)NOCCO)cc21", "percentage of GFP+": "44.7%"},
      {"smiles": "CC(C)c1cc(-c2nnc(O)n2-c2ccc3c(ccn3C)c2)c(O)cc1O", "note": "[Ganetespib]", "percentage of GFP+": "4.48% (active)"},
      {"smiles": "O=c1c(-c2ccc(O)cc2)coc2cc(O)cc(O)c12", "note": "[Genistein]", "percentage of GFP+": "47.5%"}
    ]}
  ]
}
